Most compounds without a hit are left out; they make up all but 17% or so of the library.
TGFb SMAD3 inh = inhibitors of TGF-b signaling | HepG2 CAGA-GFP TGF-b/SMAD3 reporter, GFP fluorescence, 18 h; TGF-beta stimulated, 500 pg/mL final | Potency, µM (titrated, usually from 46.1 µM), inactives show top-dose activity, negative = inhibition, actives largely listed as inhibitors | 1.2% of 410,000 active; further: on the % scale 0 is the no-effect control and ±100 the full control effect; nearly all actives have a fitted effect of over 65% in size
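Using HEPG2 CAGA-GFP reporter cells at 1000 cells/well, we pinned test compounds, stimulated with recombinant TGF-beta (500 pg/mL final) and measured total well GFP after 18 h.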
HepG2 viability = kills HepG2 cells in TGF-b inhibitor counter-screen. 0.76% of 410,000 active. HepG2 CAGA-GFP viability, ATP luminescence, 18 h. AID 588856. Potency, µM (doses to about 46.1 µM), for the others: top-dose activity change, negative = cytotoxicity, actives largely listed as cytotoxic
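HepG2 CAGA-GFP cells (1000/well, DMEM with 1% FBS) received compound, then TGF-beta at 500 pg/mL final, and were incubated 18 hours at 37 degrees C. Viability was read by CellTiter-Glo luminescence. Media-only wells were set as complete cell-killing and DMSO as no toxicity.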
DT40 TDP1 no CPT = qHTS for Inhibitors of human tyrosyl-DNA phosphodiesterase 1 (TDP1): qHTS in cells in absence of CPT. Potency, µM (doses to about 46.2 µM), for inactives: top-dose activity change, negative = growth inhibition, hits mostly inhibitors. DT40 Tdp1-/- hTDP1 cells, no CPT, ATP luminescence, 48 h. 15% of 420,000 active; further: on the % scale 0 is the no-effect control and ±100 the full control effect; nearly all actives have a fitted effect of over 55% in size
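A cellular qHTS used chicken DT40 cells lacking endogenous Tdp1 but carrying stably transfected human TDP1. Compounds were applied without camptothecin, and cell growth kinetics were judged by ATP-dependent luminescence after ≥48 hr.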
HT1080NT lethal = kills 2HG-producing HT-1080-NT fibrosarcoma cells; HT-1080-NT fibrosarcoma viability, CellTiter-Glo ATP luminescence, 48 h; Potency, µM (highest dose often 46.1 µM), inactives show at the top dose activity, negative = less viability, actives largely listed as cytotoxic; 1.6% of 360,000 active; AID 686970;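 further: NT is the 2HG producing partner of a matched IDH1 knockdown line; 0% = DMSO-treated cells and -100% = media-only wells without cells; nearly all actives have a fitted effect of over 55% in size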
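Read-out is CellTiter-Glo luminescence after 10 minutes at room temperature, following 48 hours' compound treatment of HT-1080-NT cells (750 cells/well, RPMI, 5% FBS, 37 degrees C).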
HT1080 IDH1KD tx = HT-1080 IDH1 knockdown cell toxicity (counter line). HT-1080 IDH1 knockdown viability, ATP luminescence, 48 h. Potency, µM (titrated, usually from 46.1 µM), for inactives: at the highest dose activity, negative = toxicity, usual class: cytotoxic. 2% of 360,000 active;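 further: 0% = DMSO wells and -100% = cell-free medium wells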
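Using the IDH1-knockdown HT-1080 line run in the same batch and compound series as the NT line, viability after 48 h at 37 °C was determined by CellTiter-Glo luminescence and expressed as % activity.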
TDP1 cell CPT = growth inhibition of DT40 Tdp1-/-;hTDP1 cells with camptothecin (screen for TDP1 inhibitors) | 12% of 420,000 active | chicken DT40 Tdp1-/-;hTDP1 cells + 20 nM CPT, ATP luminescence, 48 h | Potency, µM (doses to about 46.2 µM), inactives show at the highest dose activity change, negative = growth inhibition, most hits filed as inhibitors; further: on the % scale 0 is the no-effect control and ±100 the full control effect; nearly all actives have a fitted effect of over 55% in size
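Cell growth measured by CellTiter-Glo luminescence after a minimum 48 h, 37 C compound exposure with 20 nM CPT in Tdp1-knockout DT40 cells stably expressing hTDP1, seeded 400/well; qHTS titration format.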
Active calls of the source: *; ? = inconclusive; . = no result given; [ ] = remark or other dose. The call rests on the fitted dose curve; in most records, active means well fitted curve in the direction sought with a large enough effect; inconclusive means small, poorly fitted or top-dose-only effect, or another doubt; inactive means no such curve, though single readings can be large; an effect the other way counts as inactive or inconclusive. Potency means the concentration at half of the fitted maximal effect.

SMILES | TGFb SMAD3 inh | HepG2 viability | DT40 TDP1 no CPT | HT1080NT lethal | HT1080 IDH1KD tx | TDP1 cell CPT
CCOc1ccc(C(=O)NCC(c2cccs2)N(C)C)cc1 (centres undefined) | -0.4% | 1.1% | -18.7% | 0.0% | 9.2% | ?
COc1cc(C=C2C(=O)OC(c3ccccc3)OC2=O)cc(Br)c1O (centres undefined) | 4.7% | 17.4% | 23.1µM* | 11.2% | 5.2% | ?
COc1ccc(CCN2CCC(CNC(=O)c3cnn(-c4ccccc4)c3C3CCN(C(=O)OC(C)(C)C)CC3)CC2)cc1 | ? | -6.1% | 8.2µM* | . | . | 11.6µM*
Cc1nccn1CCC(=O)NC1CC(C)(C)Cc2c1cnn2-c1ccccc1 (centres undefined) | 0.7% | -1.3% | -2.1% | 4.7% | 6.5% | -0.1%
COc1ccc(NC(=O)/C(C#N)=C/c2ccc(-c3ccc(Cl)c(C(=O)O)c3)o2)cc1 | 12.8% | -2.6% | ? | 17.7% | 7.5% | 18.4µM*
CNCCCC1c2ccccc2C=Cc2ccccc21 | 24.8% | -33.1% | 23.1µM* | 18.4µM* | 23.1µM* | ?
CCCCCCN(C(=O)CCCN1C(=O)NC(c2ccc(-c3ccccc3)cc2)C(C(=O)OCc2ccccc2)=C1C)C(C)C(=O)NCCCC (centres undefined) | ? | -28.4% | 16.4µM* | -14.4% | -5.5% | ?
O=C(COc1ccc(Cl)cc1Cl)NC(=O)N1CCOCC1 | -0.4% | 4.2% | -4.0% | 12.0% | 2.4% | -0.6%
CN(C)CCNC(=O)C1CCN(c2nc3ccccc3[nH]2)CC1 | 0.0% | 1.4% | -1.3% | . | . | -14.0%
CCn1nc([N+](=O)[O-])c(C(C#N)c2nc3ccccc3n2C)c(Cl)c1=O (centres undefined) | -3.5% | 3.6% | ? | ? | ? | ?
Oc1c(Cl)cc(Cl)c2cccnc12 | ? | -21.8% | 8.2µM* | ? | 20.6µM* | 18.4µM*
O=C1/C(=C/c2ccco2)SC(=S)N1CCC(=O)N1CCCCC1CCO (centres undefined) | ? | -30.1% | 20.6µM* | -7.1% | -1.8% | -78.5%
COc1c(Cl)cc(Cl)cc1/C=N/NC(=O)c1nnn(-c2nonc2N)c1CN1CCC(C)CC1 | -5.3% | -8.1% | ? | 10.4% | -1.0% | 14.6µM*
CC(C)c1ccc(C(O)c2nc3ccccc3n2C)cc1 (centres undefined) | -23.0% | -19.2% | 20.6µM* | 7.4% | -0.1% | 20.6µM*
Cc1ccccc1OCc1nnc(SCc2cc(=O)c3ccc(C)c(C)c3[nH]2)n1C | -1.0% | 1.7% | 16.4µM* | . | . | ?
CCCC(=O)Nc1nnc(SCC(=O)NC2CC2)s1 | -2.9% | 4.7% | -10.7% | 16.7% | 23.0% | 1.8%
COC(=O)CC1Oc2ccccc2-n2cc(-c3ccc(F)cc3)nc21 (centres undefined) | ? | -18.0% | 8.2µM* | . | . | 9.2µM*
Cc1ccccc1-c1cncnc1NCCN1CCOCC1 | . | . | 3.26µM* | . | . | 2.91µM*
N#Cc1ccccc1NC(=O)Nc1cccc(Cl)c1 | 4.1% | -6.0% | -20.6% | 2.6% | 6.0% | 11.4%
COc1ccc([C@H]2CC(=O)C=C(c3ccc(OC)c(OC)c3)C2)cc1 | 11.6% | -0.6% | ? | -8.4% | -13.5% | 11.6µM*
CCn1c(SCC(=O)Nc2ccc(C)cc2)nc2sc3c(c2c1=O)CCN(C)C3 | -6.7% | -9.6% | ? | -12.0% | -7.9% | ?
CC1Cc2cc(S(=O)(=O)CCC(=O)NCc3ccccc3Cl)ccc2N1C(=O)C1CC1 (centres undefined) | -5.9% | -11.0% | 7.31µM* | . | . | 7.31µM*
COc1cc(OC)c(NC(=S)NCc2ccc(F)cc2)cc1Cl | -14.4% | -23.5% | ? | -17.6% | 0.6% | 0.8%
COc1ccccc1-c1ccc(C(=O)N2CCC(N3CCc4ccccc4C3)CC2)c(N(C)CC2COCCO2)n1 (centres undefined) | . | . | -4.8% | . | . | -2.4%[9.04 µM]
CC(C)(CN1CCOCC1)NS(=O)(=O)c1ccccc1 | ? | 17.1% | -2.1% | 4.6% | 8.1% | -11.3%
SMILES | TGFb SMAD3 inh | HepG2 viability | DT40 TDP1 no CPT | HT1080NT lethal | HT1080 IDH1KD tx | TDP1 cell CPT
O=C(Nc1nc2ccccc2s1)c1ccc(N2CCCCC2)c([N+](=O)[O-])c1 | -10.9% | 0.6% | 14.6µM* | -20.4% | -9.5% | 23.1µM*
COC(=O)c1cc(=O)n(CCc2ccc(OC)cc2)c(=Nc2ccc(F)c(Cl)c2)s1 | ? | -39.5% | ? | 20.6µM* | ? | ?
CCCOc1ccc(C2NC(=S)NC(C)=C2C(=O)c2ccccc2)cc1OC (centres undefined) | -5.0% | -1.6% | ? | -21.7% | -20.7% | ?
Cc1sc2ncn(CC(=O)N3CCN(c4ccccn4)CC3)c(=O)c2c1S(=O)(=O)N1CCC(C)CC1 | 20.3% | -6.0% | -19.5% | 0.6% | 10.0% | 4.4%
CCOc1ccccc1C(=O)NCC(=O)NNC(=O)c1cccc(S(=O)(=O)Nc2ccc(OC)cc2)c1 | 25.0% | 3.5% | ? | -27.8% | -5.6% | ?
NC(=NCCc1ccccc1)NC(=O)c1cc(Cl)ccc1O | -14.3% | -5.0% | 18.4µM* | -11.8% | -22.3% | ?
CCCCOc1ccc(-c2nonc2NC(=O)c2ccco2)cc1 | -23.2% | -40.2% | ? | . | . | ?
CCOC(=O)C1(Cc2ccccc2C)CCCN(C(=O)c2sccc2C)C1 (centres undefined) | -0.6% | -13.0% | ? | 2.3% | -0.3% | 18.4µM*
O=C(Nc1ccc2c(c1)OCCO2)C1c2ccccc2OCC(=O)N1Cc1ccccc1 (centres undefined) | . | . | 1.1% | -4.1% | -10.9% | -21.9%
CC(=O)[C@H](CC(C)C)NC(=O)[C@@H](CC(C)C)NC(=O)[C@H](CC(C)C)NC(=O)OCc1ccccc1 | . | . | 0.188µM* | . | . | 0.15µM*
Nc1ccccc1C=C1Cc2ccccc2C1=O | 60.2% | -36.0% | -26.1% | -9.4% | -17.2% | 10.5%
O=C(O)CN1CCCCCC1=O | 17.5% | 4.3% | 12.2% | 7.5% | 3.4% | -11.9%
CCS(=O)(=O)N1Cc2cc(C(=O)NCCOC)nc(-c3cccc(-c4ccncc4)c3)c2[C@@H]1CCO | . | . | -13.1% | 2.8% | 14.3% | -13.9%
COc1ccc(Cl)cc1CC1(C)C(=O)Nc2c(Cl)cccc21 (centres undefined) | ? | -8.6% | 23.1µM* | -28.0% | ? | ?
CCCCOC(=O)c1ccc(NC(=O)/C(C#N)=C/c2ccc(-c3ccccc3)o2)cc1 | 0.3% | -13.5% | 16.4µM* | . | . | 16.4µM*

Screening data as filed in PubChem BioAssay.
